aSyn rescue = rescues yeast growth from alpha-synuclein toxicity; Potency, µM (highest dose often 46.1 µM), inactives show at the top dose growth rescue (activation), actives largely listed as activators; AID 652106; actives 0.14% (n = 370,000); Yeast expressing alpha-synuclein, growth rescue, BacTiter-Glo, 24 h; further: % of control where 0% means no effect; nearly all actives have a fitted effect of over 65% in size
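Readout is rescue of growth in alpha-synuclein-expressing yeast, so inhibitors of toxicity appear as activators. Growth after 24 hr at 30 deg C in galactose medium is quantified by luminescence.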
Abeta yeast res = restores growth of yeast expressing A-beta42 peptide; actives 0.063% (n = 410,000); Potency, µM (series often up to 46.1 µM), most hits filed as activators; yeast expressing A-beta42, growth rescue, OD600, 48 h; response scale: 0% DMSO, 100% iron-clioquinol control; further: nearly all actives have a fitted effect of over 55% in size
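Yeast A-beta toxicity model in growth medium with pinned compounds, 48 h at 30 C; growth read as absorbance at 600 nm. Normalized to FeCl3/clioquinol equimolar mix (positive) and DMSO (negative).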
TDP-43 yeast inh = inhibitors of TDP-43 toxicity in yeast; TDP-43 expressing yeast growth rescue, BacTiter-Glo, 24 h; Potency, µM (doses to about 46.1 µM), for the others: top-dose growth rescue (activation), actives largely listed as activators; actives 1.8% (n = 410,000); AID 652104; further: % of control where 0% means no effect; nearly all actives have a fitted effect of over 50% in size
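In this qHTS, compounds that restore growth of yeast expressing TDP-43 appear as activators. Cells (OD600=0.02, galactose medium, raffinose-pregrown) are incubated with compound 24 hr at 30 deg C and growth is quantified by BacTiter-Glo.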
Mito fusion yeast = blocks mitochondrial division or promotes mitochondrial fusion | S. cerevisiae fusion-defective mutant growth rescue, CellTiterGlo 48 h | Potency, µM (highest dose often 46.1 µM), inactives show top-dose growth rescue (activation), hits mostly activators | actives 0.23% (n = 320,000); further: % of control where 0% means no effect; nearly all actives have a fitted effect of over 45% in size
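Growth-rescue viability read-out: after 48 h at the non-permissive 37C in glycerol/ethanol YPEG, yeast mitochondrial fusion mutants are measured by CellTiterGlo luminescence; compounds (23 nl pinned per well) restoring growth score as division inhibitors or fusion activators.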
FUS yeast rescue = suppressors of FUS proteinopathy in yeast; S. cerevisiae FUS-expressing, growth rescue, OD600, 24 h; Potency, µM (top dose mostly 76.6 µM), hits mostly activators; actives 0.24% (n = 390,000);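 further: plate controls were DMSO vehicle for no effect and reference control for full effect; nearly all actives have a fitted effect of over 55% in size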
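Yeast FUS proteinopathy model; galactose-induced FUS (2%), starting OD 0.005. Cpds in dilution series, 24hr, 30C, 99% humidity. Abs 600 nm growth. Pos ctrl CP55940 (top 92uM final); neg ctrl DMSO.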
The depositor's hits bear a star; i = inactive; ? = inconclusive; . = no result shown; [ ] = another dose, or the depositor's remark. The list is not random: actives were taken first. Their share in the collection is about 2.2%. The call rests on the fitted dose curve; in most records, active means well fitted curve in the direction sought with a large enough effect; inconclusive means small, poorly fitted or top-dose-only effect, or another doubt; inactive means no such curve, though single readings can be large; an effect the other way counts as inactive or inconclusive. Potency means the concentration at half of the fitted maximal effect.

SMILES	aSyn rescue	Abeta yeast res	TDP-43 yeast inh	Mito fusion yeast	FUS yeast rescue
CCc1nn2c(=O)cc(COC(=O)c3ccccc3NC(=O)c3cccs3)nc2s1	.	i	16%	.	i
Cc1ccc(-c2csc(-c3cc4c([nH]c3=O)CC(c3ccccc3)CC4=O)n2)cc1 (stereo not drawn)	.	i	-5%	.	i
Cc1ccc(NC(=O)c2c(C)nn(-c3ccccc3)c2Cl)cc1	1%	i	13µM*	3%	i
CCCCN(C)CCNC(=O)CCNC(=O)Cn1ccc2ccccc2c1=O	2%	i	5%	18µM*	i
CN(C)c1ccc(-c2csc(C(O)c3ccccc3)n2)cc1 (stereo not drawn)	14%	i	24%	.	i
CC(C)(C)c1ccc2c(c1)OC(C(=O)N/N=C\c1ccc(-c3cccc(C(=O)O)c3)o1)CO2 (stereo not drawn)	0%	i	3%	2%	?
CC(C)Oc1ccc(C(=O)O)cc1	1%	i	13µM*	-4%	i
COC(=O)[C@]12C[C@H](CC(=O)NCC3CCCCC3)C(=O)N(CCc3ccc(OC)c(OC)c3)C1=C[C@H](COCc1ccccc1)O[C@@H]2C	.	.	.	.	10µM*
Cc1ccc(S(=O)(=O)N2CCN(c3nc(-c4ncco4)nc4ccccc34)CC2)cc1	8%	.	.	.	.
O=C(NC(=S)NC1CCCc2ccccc21)c1ccco1 (stereo not drawn)	-11%	11µM*	?	-13%	i
N/C(=N\OC(=O)Cc1cccs1)c1cccc([N+](=O)[O-])c1	28%	i	11µM*	1%	i
Cc1nc2c(C(=O)NCc3ccco3)cnn2c(C)c1Cc1ccc(F)cc1Cl	0%	i	-15%	-1%	i
COc1ccc(S(=O)(=O)NCc2cccn2Cc2cc(C)ccc2C)cc1OC	.	i	35µM*	.	i
CC(NC(=O)c1ccc([N+](=O)[O-])o1)C12CC3CC(CC(C3)C1)C2 (stereo not drawn)	-4%	i	?	14µM*	i
COc1ccccc1-c1noc(-c2ccc(NC3CCCC3)c([N+](=O)[O-])c2)n1	.	i	22%	.	i
COc1cccc(N2CCN(C(=O)c3cccn3-c3nnc(N4CCCC4)s3)CC2)c1	.	i	-6%	.	i
C=C1NN(Cc2ccccc2)C(=O)N1c1ccc(OCc2ccccc2)cc1	3%	.	.	.	.
COc1ccc(C2=CC(=O)C[C@H](c3ccc(F)cc3)C2)cc1OC	0%	i	22µM*	?	i
CSc1ccccc1NC(=O)C1(C)CCN1C(=O)Cc1ccc(Cl)cc1Cl (stereo not drawn)	9%	i	0%	.	i
COc1cccc(-c2cc3nc(Nc4ccc(OC)c(OC)c4)n(C)c(=O)c3s2)c1	-1%	i	0%	.	i
CCc1c(C)sc(NC(=O)C2CCCO2)c1C#N (stereo not drawn)	-8%	i	22µM*	1%	i
C[C@]12c3[nH]c4ccc(Cl)cc4c3CCN1C(=O)[C@@H](CC(=O)NCC13CC4CC(CC(C4)C1)C3)C[C@@H]2C(=O)N1CCCCC1	16µM*	i	19%	.	i
CCOc1ccc(N2CC(c3nc4ccccc4n3CCOc3ccc(CC)cc3)CC2=O)cc1 (stereo not drawn)	.	i	4%	.	i
Cn1c(=O)c2nc(-c3ccccc3)oc2c2ccccc21	?	i	10µM*	12%	i
CC(=O)c1ccc(NC(=O)c2ccc([N+](=O)[O-])o2)cc1	-53%	i	16µM*	-19%	i
SMILES	aSyn rescue	Abeta yeast res	TDP-43 yeast inh	Mito fusion yeast	FUS yeast rescue
CCOc1ccc2nc(SCC(=O)NCc3ccco3)sc2c1	0%	i	14µM*	-5%	i
CCOC(=O)[C@@]12CN(C(=O)OC(C)(C)C)CC=C1N(Cc1ccc(OC)cc1)C(=O)[C@H]2CC(=O)N1CCCC1	.	.	.	.	i
O=C(C1CCCC1)N1CCC(CO)(Cc2ccccc2Cl)CC1	14%	?	20µM*	6%	i
Cc1ccc(SCC(=O)c2c(C)nc3ccccn23)cc1	-1%	i	-16%[0.397 µM]	0%	i
Cc1ccc(Sc2c(C)nn(-c3ccccc3)c2OC(=O)C(C)(C)C)cc1	.	i	14µM*	.	i
CC(O)(c1ccccc1)c1nc(-c2cccc(F)c2)cs1 (stereo not drawn)	19%	i	0%	.	i
S=C(N/N=C/c1ccccc1)N1CCOCC1	-8%	?	22µM*	-3%	.
c1ccc(-c2ccc(OCCOCCn3cncn3)cc2)cc1	0%	i	14µM*	2%	i
COc1ccc(C(=O)NC(=S)Nc2ccccc2N2CCCCC2)cc1[N+](=O)[O-]	-1%	?	16µM*	15%	?
COc1ccccc1CNC(=O)c1c2c(nc3ccccc13)C(=O)N(C1CCCCC1)C2	.	i	10%	.	i
O=C(Cc1ccccc1F)Nc1nc(-c2ccc(F)cc2)cs1	-7%	i	13µM*	14%	i
COc1ccc2c(c1)OC[C@H]1[C@H]2N2C(=O)c3cc(Cl)ccc3NC(=O)[C@@]2(C)[C@H]1c1ccccc1	23%	i	4.5µM*	-15%	i
CN(CC1COc2ccccc2O1)C(=S)Nc1ccccc1 (stereo not drawn)	14%	?	13µM*	.	i
Cc1cc(SCC(=O)OCC(=O)NCC2CCCO2)c(C)cc1Br (stereo not drawn)	5%	i	25µM*	-1%	i
Cc1ccc(-c2nc3nc(C)cc(Nc4ccccc4O)n3n2)cc1	1%	i	?	.	i
C#CCSc1nc(C)cc(C(=O)OCC)c1C#N	-5%	i	14µM*	7%	i
Cc1nc2cc(NCc3nc4ccccc4n3Cc3ccccc3)ccc2n1C	-8%	i	-11%	0%	.
Cc1cc(Cl)ccc1OCC(=O)N1CCCN(C(=O)COc2ccc(Cl)cc2C)CC1	?	i	25µM*	19%	.
Cc1cc(C)c(NC(=O)CSc2ncc(S(=O)(=O)c3ccc(C(C)(C)C)cc3)c(=O)[nH]2)c(C)c1	3%	i	-16%	.	?
COC(=O)C1=C(C)NC(C)=C(C(=O)OC)C1c1ccc(-c2cccc([N+](=O)[O-])c2)o1	0%	i	16%	1%	i
CCCC1=Nc2cc(C(=O)NCc3ccccc3)ccc2Sc2ccccc21	.	i	23%	.	i
O=c1c2sc(-c3ccccc3)cc2nc2n1CCCCC2	9%	i	11µM*	3%	i
CCc1ccccc1NC(=O)C1CCC(=O)N(c2ccc(OC)cc2)C1c1ccc(OC)cc1 (stereo not drawn)	.	.	.	.	i
O=C(NCc1ccc2c(c1)OCO2)C12CN(Cc3ccccc3)CC1C(c1cccc([N+](=O)[O-])c1)=NO2 (stereo not drawn)	-4%	i	-13%	-8%	28µM*
CC(=O)Nc1cc(C(F)(F)F)ccc1Oc1cccc(Br)c1	1%	i	11µM*	0%	i

Screening results as filed in PubChem.
